# Unmarked numbers belong to inactive results.
# Tests used:
# Test in all cases: log2 ratio of Biotin-Ahx-Ub-VS probe labelling (fragment/DMSO); higher = less target engagement (more negative = stronger competition), active = hit call of the paper (q ≤ 0.05, log2 ratio ≤ -1)
# Settings in all cases: compound concentration: 200 uM; treatment time: 3 h
# USP42 = target: T1, USP42 (UniProt Q9H9J4)
# T1 sequence (whole entry): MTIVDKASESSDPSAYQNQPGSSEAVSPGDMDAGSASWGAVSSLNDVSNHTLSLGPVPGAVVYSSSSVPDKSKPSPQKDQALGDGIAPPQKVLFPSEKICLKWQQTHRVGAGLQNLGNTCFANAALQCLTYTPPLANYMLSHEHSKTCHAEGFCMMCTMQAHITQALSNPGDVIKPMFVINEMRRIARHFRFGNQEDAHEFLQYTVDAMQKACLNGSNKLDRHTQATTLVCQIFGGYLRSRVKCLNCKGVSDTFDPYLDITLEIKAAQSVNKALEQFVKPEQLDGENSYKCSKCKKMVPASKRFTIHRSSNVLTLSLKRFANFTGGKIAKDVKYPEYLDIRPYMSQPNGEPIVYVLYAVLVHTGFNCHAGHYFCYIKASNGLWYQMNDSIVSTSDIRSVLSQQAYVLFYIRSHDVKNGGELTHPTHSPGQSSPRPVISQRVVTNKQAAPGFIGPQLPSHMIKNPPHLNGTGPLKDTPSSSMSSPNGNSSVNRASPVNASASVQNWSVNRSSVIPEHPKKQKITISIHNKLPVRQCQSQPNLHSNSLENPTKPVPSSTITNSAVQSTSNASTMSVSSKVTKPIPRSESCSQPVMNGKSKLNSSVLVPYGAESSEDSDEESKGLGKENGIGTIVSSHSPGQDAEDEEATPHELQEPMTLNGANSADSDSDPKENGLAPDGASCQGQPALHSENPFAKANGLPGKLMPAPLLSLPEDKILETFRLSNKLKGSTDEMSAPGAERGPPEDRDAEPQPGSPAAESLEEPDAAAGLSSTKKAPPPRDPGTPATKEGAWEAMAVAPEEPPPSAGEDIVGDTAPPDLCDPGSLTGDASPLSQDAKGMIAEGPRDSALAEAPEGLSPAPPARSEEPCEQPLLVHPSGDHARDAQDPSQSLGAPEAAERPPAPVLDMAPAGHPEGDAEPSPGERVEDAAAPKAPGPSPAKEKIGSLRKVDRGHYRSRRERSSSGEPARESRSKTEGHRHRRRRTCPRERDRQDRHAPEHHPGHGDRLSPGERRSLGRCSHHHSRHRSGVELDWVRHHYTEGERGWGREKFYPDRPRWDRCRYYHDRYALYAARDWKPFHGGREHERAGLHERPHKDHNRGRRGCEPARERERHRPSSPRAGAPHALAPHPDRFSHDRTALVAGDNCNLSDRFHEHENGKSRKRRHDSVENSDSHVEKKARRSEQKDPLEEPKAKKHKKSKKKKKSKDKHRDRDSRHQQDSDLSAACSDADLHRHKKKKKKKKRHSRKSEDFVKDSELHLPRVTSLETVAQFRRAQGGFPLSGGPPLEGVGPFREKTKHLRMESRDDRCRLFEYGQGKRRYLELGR
# How it was run: (§1)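 Labelled DUBs from HEK293T lysate were NeutrAvidin-enriched, digested with LysC and trypsin, and run by diaPASEF LC-MS/MS. Before that, each 495 µg sample in Tris/CHAPS/IGEPAL buffer with protease inhibitors was treated in triplicate with fragment at 200 µM or vehicle for 3 h, then with Biotin-Ahx-Ub-VS at 0.5 µM final for 1 h. Values are average log2 ratios of fragment over vehicle by unpaired t-test, based on global-median-normalised Spectronaut label-free quantities from proteins with ≥2 unique peptides.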
# USP46 = USP46 (UniProt P62068)
# Sequence of USP46 (P62068 whole entry): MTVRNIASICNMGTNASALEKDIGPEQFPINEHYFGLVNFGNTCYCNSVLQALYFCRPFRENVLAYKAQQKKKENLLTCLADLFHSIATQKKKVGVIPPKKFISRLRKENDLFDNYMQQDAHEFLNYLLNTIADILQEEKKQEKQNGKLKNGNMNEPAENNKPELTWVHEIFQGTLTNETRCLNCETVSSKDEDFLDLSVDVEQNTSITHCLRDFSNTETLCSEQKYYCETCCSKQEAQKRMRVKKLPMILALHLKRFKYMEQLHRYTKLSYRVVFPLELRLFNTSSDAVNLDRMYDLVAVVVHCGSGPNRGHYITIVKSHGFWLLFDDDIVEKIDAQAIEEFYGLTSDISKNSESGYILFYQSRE
# How it was run: as §1
# USP47 = target: T2, USP47 (UniProt Q96K76)
# T2 sequence (whole entry): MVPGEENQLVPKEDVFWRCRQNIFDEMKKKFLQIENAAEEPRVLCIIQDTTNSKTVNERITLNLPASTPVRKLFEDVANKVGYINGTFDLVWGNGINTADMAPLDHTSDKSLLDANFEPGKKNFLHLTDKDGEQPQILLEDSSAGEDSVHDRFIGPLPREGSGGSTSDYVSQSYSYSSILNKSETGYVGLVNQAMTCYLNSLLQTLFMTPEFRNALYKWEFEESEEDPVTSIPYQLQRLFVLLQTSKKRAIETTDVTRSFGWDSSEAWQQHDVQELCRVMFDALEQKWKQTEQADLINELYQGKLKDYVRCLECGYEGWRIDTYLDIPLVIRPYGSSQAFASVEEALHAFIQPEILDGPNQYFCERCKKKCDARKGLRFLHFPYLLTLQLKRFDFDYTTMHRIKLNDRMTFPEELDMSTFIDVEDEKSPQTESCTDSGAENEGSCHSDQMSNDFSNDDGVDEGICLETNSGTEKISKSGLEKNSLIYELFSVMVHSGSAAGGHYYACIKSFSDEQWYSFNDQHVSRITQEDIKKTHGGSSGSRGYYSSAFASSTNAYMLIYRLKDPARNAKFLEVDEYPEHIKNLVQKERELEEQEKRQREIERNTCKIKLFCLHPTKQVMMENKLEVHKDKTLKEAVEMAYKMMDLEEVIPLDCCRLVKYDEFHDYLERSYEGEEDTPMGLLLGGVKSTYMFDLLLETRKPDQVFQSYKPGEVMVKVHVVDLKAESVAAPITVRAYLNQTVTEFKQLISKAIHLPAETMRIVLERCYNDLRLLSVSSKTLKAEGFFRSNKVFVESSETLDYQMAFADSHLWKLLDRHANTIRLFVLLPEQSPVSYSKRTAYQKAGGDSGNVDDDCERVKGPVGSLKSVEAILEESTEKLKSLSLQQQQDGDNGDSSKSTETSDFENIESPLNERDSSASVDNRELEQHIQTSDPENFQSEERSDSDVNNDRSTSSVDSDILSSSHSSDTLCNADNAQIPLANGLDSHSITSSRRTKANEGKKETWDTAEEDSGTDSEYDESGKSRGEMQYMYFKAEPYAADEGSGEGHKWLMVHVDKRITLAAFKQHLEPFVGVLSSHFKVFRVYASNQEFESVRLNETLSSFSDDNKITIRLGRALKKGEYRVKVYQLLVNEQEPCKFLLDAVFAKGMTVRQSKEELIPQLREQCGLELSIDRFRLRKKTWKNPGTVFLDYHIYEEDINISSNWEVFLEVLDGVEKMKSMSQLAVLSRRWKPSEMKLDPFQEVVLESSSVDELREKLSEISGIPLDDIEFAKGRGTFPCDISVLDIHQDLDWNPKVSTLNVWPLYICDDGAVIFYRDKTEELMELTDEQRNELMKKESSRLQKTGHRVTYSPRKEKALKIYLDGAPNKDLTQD
# How it was run: as §1
# USP48 = target: T3, USP48 (UniProt Q86UV5)
# T3 sequence (whole entry): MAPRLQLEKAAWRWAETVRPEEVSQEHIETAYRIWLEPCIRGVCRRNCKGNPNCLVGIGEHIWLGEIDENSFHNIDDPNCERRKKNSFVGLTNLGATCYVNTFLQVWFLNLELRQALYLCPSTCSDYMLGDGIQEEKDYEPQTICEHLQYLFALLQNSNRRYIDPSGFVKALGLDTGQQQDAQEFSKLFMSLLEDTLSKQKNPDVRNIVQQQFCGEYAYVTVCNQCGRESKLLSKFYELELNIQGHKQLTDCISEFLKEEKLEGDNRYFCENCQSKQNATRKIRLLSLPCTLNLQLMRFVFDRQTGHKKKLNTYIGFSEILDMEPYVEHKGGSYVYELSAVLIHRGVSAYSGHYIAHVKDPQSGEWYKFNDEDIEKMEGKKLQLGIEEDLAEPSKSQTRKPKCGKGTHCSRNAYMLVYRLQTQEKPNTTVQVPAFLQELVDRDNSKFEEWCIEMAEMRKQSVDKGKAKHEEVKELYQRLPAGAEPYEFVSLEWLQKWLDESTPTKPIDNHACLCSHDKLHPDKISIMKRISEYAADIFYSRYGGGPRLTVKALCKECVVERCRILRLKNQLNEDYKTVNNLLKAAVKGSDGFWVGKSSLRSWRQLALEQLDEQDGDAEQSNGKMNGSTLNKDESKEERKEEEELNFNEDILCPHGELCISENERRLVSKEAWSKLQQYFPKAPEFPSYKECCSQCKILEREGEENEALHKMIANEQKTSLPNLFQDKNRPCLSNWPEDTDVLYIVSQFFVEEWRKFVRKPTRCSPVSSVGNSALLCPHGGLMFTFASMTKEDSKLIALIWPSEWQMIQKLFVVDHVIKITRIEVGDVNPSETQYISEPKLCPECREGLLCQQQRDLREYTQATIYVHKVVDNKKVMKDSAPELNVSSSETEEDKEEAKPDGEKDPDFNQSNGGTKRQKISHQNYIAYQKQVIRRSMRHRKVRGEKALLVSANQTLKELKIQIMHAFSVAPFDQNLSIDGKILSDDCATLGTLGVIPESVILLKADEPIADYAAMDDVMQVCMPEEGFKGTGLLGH
# How it was run: as §1
# USP5 = target: T4, USP5 (UniProt P45974)
# T4 sequence (whole entry): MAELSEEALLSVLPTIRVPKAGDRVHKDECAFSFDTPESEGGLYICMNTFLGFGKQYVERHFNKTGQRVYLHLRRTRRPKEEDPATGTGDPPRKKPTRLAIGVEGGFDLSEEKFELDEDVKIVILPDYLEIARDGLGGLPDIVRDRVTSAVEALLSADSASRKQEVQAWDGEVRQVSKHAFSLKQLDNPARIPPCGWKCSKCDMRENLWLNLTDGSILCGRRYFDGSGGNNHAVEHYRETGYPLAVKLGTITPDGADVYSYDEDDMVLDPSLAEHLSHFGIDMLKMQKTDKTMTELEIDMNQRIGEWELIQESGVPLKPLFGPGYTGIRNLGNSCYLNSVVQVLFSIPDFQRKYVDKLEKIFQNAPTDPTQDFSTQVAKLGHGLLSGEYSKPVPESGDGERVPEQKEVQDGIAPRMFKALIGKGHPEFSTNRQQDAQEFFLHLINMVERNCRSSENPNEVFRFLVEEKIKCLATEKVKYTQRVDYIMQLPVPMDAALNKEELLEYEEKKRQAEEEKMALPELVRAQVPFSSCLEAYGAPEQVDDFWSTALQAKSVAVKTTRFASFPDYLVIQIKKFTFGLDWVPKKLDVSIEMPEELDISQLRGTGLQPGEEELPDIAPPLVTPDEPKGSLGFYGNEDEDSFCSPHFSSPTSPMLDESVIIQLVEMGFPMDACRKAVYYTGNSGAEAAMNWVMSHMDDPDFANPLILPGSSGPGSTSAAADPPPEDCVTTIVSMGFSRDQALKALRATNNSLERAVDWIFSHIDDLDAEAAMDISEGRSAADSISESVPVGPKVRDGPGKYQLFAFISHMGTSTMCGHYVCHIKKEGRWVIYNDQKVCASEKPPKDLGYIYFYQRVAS
# How it was run: as §1
# USP54 = USP54 (UniProt Q70EL1)
# Sequence of USP54 (Q70EL1 whole entry): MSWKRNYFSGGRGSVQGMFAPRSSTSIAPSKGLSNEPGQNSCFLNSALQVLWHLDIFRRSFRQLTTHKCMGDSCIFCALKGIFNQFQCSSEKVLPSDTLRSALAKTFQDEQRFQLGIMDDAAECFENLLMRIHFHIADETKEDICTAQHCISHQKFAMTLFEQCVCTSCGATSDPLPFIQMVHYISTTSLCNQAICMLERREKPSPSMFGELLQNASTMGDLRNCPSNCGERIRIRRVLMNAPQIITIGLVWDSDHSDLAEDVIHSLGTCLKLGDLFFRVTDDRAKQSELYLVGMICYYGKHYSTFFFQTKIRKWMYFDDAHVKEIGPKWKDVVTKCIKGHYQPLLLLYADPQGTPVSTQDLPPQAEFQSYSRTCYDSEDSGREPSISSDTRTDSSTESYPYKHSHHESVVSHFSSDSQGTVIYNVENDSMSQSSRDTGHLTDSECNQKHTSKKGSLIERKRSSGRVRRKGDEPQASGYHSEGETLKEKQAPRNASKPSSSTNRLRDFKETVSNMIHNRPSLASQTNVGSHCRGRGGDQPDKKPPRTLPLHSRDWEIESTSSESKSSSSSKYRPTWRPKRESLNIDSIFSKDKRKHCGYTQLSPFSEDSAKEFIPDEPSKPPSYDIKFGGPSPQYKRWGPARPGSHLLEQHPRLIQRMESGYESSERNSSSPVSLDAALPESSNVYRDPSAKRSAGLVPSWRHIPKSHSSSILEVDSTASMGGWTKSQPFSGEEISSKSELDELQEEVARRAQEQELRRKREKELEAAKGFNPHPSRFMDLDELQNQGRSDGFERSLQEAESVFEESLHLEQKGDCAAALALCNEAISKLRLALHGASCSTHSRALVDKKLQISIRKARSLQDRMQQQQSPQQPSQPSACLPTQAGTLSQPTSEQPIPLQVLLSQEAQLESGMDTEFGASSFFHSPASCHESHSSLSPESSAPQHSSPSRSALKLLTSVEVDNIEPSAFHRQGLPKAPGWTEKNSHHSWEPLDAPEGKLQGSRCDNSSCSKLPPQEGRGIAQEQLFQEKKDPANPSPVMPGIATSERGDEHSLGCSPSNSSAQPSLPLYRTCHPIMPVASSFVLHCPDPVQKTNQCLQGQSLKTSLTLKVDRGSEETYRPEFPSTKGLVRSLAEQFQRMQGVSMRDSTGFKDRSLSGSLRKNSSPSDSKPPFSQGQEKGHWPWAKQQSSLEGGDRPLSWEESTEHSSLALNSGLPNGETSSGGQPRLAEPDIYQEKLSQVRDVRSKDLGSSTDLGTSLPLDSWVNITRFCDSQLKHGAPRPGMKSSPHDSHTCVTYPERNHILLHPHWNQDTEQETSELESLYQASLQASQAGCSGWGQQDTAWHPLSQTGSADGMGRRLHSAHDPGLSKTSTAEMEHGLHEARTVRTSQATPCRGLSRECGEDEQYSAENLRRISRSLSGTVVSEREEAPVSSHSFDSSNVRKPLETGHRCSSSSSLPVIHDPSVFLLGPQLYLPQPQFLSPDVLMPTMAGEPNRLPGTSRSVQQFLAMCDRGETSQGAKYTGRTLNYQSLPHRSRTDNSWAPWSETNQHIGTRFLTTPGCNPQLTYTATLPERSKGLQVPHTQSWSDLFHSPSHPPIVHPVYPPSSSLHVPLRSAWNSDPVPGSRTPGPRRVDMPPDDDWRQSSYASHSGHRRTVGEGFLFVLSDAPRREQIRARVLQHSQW
# How it was run: as §1
# USP7 = USP7 (UniProt Q93009)
# Sequence of USP7 (Q93009 whole entry, looked up): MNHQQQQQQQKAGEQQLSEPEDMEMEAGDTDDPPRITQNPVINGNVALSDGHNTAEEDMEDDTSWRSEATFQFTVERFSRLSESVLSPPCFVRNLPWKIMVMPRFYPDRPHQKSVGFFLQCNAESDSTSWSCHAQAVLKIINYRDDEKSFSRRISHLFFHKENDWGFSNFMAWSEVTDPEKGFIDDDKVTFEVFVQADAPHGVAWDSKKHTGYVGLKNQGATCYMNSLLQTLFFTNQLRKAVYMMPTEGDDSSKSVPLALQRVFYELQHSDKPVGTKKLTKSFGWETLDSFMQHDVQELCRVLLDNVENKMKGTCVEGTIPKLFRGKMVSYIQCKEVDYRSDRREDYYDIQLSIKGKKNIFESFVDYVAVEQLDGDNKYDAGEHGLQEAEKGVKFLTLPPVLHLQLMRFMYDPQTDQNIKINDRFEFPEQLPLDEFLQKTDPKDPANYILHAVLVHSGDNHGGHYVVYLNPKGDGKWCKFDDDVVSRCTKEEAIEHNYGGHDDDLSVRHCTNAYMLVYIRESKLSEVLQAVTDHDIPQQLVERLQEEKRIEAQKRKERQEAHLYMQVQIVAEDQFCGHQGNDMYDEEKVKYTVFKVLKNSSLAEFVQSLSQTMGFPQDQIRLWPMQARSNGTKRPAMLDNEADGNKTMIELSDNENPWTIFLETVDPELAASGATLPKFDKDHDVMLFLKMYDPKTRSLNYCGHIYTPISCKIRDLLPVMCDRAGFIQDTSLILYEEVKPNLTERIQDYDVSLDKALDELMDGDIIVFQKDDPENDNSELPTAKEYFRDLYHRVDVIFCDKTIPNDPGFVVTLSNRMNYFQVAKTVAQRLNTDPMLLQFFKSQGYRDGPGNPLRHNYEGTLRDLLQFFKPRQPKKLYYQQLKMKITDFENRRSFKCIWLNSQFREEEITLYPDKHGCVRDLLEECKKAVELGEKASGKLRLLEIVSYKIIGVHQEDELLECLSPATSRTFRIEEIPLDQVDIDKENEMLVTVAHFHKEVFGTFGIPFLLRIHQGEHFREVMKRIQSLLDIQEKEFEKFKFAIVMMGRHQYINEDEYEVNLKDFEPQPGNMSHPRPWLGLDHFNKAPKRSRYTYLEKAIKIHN
# How it was run: as §1
# USP8 = target: T5, USP8 (UniProt P40818)
# T5 sequence (whole entry): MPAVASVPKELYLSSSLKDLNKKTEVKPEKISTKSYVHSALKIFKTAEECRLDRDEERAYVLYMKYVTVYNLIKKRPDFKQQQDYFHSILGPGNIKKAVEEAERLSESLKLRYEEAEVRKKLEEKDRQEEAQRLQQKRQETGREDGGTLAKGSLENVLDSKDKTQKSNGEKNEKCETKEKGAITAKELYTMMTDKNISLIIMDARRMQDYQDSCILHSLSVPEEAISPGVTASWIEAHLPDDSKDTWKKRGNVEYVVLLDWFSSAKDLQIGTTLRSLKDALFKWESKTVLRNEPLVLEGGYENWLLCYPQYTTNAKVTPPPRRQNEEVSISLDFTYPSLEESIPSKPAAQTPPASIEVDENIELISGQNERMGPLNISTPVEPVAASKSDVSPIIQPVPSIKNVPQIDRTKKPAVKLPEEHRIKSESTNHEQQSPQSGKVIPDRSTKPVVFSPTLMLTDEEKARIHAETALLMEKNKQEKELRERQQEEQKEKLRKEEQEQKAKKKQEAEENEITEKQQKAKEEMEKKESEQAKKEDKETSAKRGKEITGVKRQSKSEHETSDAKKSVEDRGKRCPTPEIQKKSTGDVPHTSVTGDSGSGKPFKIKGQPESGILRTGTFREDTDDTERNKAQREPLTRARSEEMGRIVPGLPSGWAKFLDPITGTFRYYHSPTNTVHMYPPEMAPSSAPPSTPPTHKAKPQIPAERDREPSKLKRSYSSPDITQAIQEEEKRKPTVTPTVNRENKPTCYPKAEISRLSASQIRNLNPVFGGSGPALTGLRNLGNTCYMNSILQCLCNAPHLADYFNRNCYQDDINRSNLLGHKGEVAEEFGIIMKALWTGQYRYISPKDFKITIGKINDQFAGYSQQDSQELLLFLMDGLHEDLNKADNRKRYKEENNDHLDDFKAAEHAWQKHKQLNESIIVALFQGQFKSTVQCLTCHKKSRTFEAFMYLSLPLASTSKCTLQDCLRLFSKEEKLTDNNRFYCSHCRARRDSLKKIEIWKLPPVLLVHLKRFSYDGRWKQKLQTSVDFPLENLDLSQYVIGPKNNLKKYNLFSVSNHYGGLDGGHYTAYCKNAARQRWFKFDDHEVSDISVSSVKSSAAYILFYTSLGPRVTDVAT
# How it was run: as §1
structure (smiles),measurement,setting,value
Cl.O=C(CCl)N1CCC(n2nc3ccccc3n2)CC1,log2 ratio of Biotin-Ahx-Ub-VS probe labelling,USP42,0.181
same,log2 ratio of Biotin-Ahx-Ub-VS probe labelling,USP46,-0.321
same,log2 ratio of Biotin-Ahx-Ub-VS probe labelling,USP47,-0.894
same,log2 ratio of Biotin-Ahx-Ub-VS probe labelling,USP48,-0.485
same,log2 ratio of Biotin-Ahx-Ub-VS probe labelling,USP5,-0.467
same,log2 ratio of Biotin-Ahx-Ub-VS probe labelling,USP54,-0.186
same,log2 ratio of Biotin-Ahx-Ub-VS probe labelling,USP7,-1.88 (active)
same,log2 ratio of Biotin-Ahx-Ub-VS probe labelling,USP8,-0.518
